Laboratory results: PubChem BioAssay (NCATS)
Records with an inconclusive call do not appear. Values without a mark were called inactive. Calls follow the shape of the dose curve; as a rule, active = well fitted curve in the direction sought with a large enough effect; inconclusive = small, poorly fitted or top-dose-only effect, or effect the other way, or another doubt; inactive = no such curve, though single readings can be large or run the other way.

What follows are compounds tested against Transient receptor potential cation channel subfamily V member 1 (Homo sapiens) (UniProt Q8NER1) (assay: HTS Assay for Compounds that Act as Enhancers of the Vanilloid Receptor 1 (AID 488979; also: 0% is about no effect)). Settings: TRPV1-expressing cells, enhancer of channel activity, stimulated with capsaicin at EC20; series mostly up to 41.7 µM; activity change, positive = enhancement: at the top concentration.
Source text: The transient receptor potential ion channel, family V, number 1, (TRPV1) is one of the most important molecular transducers of painful stimuli and a potential target for analgesic drug development. Although recent clinical trials with orthosteric antagonists have not produced a successful drug because of a hyperthermia side effect and their tendency to block thermal noxious pain, this ion channel is undeniably well placed in the pain pathway, and the idea of blocking pain signals before they enter the CNS is an excellent concept and of proven efficacy when TRPV1 agonists are used. We propose a new approach involving allosteric modulation to impose an activity-dependent constraint within the context of inflammation and tissue damage that would alter the responsiveness of the channel in a way that an orthosteric vanilloid antagonist cannot achieve. We believe that the allosteric modulator approach has not been explored for this target.
The main goal of this proposal is to identify additional, new, potent allosteric modulators of TRPV1 that can be used to investigate TRPV1 function. Our recent report provides evidence of proof of concept, but the compounds are just at the edge of utility in terms of potency. […] The question of whether they can be used as analgesic agents is complex, but if suitable compounds are identified then testing for analgesic properties will be conducted.
Upon TRPV1 activation in TRPV1 cells, the channel opens and extracellular cations flow through the channel into the cytosol. A calcium binding dye (Fluo-8) becomes fluorescent when bound to calcium. This dye is pre-loaded into cells and is used as a marker for calcium influx.
The amount of accumulated calcium is precisely quantified using the FDSS kinetic reader and the calcium dye.
For the HTS assay, freshly prepared cells are plated at a density of 2000/well in 3 ul medium in 1536-well plates and cultured overnight at 35.5C. Cells will be loaded with 1 ul of the homogeneous calcium dye (ABD Bioquest) at room temperature for 40 to 90 minutes. Plates will be loaded into the FDSS kinetic reader and a 1 sec / cycle for 10 second baseline signal will be measured. Compound library will then be added with a pintool at 23 nl and measured kinetically for 3 minutes. This portion of the read is considered the agonist portion of the screen. Following the 3 minutes of incubation, an on board pipettor will deliver 1 ul of capsaicin for a final concentration equal to the EC20. Signal will be measured kinetically for an additional 2 minutes. This portion of the read is considered the allosteric enhancer portion of the screen.
The FDSS reader has a standard filter set capable of measuring calcium bound Fluo-8 (ex=480 and em=520 nm).

Transient receptor potential cation channel subfamily V member 1 (Homo sapiens), sequence (Q8NER1 whole entry, looked up): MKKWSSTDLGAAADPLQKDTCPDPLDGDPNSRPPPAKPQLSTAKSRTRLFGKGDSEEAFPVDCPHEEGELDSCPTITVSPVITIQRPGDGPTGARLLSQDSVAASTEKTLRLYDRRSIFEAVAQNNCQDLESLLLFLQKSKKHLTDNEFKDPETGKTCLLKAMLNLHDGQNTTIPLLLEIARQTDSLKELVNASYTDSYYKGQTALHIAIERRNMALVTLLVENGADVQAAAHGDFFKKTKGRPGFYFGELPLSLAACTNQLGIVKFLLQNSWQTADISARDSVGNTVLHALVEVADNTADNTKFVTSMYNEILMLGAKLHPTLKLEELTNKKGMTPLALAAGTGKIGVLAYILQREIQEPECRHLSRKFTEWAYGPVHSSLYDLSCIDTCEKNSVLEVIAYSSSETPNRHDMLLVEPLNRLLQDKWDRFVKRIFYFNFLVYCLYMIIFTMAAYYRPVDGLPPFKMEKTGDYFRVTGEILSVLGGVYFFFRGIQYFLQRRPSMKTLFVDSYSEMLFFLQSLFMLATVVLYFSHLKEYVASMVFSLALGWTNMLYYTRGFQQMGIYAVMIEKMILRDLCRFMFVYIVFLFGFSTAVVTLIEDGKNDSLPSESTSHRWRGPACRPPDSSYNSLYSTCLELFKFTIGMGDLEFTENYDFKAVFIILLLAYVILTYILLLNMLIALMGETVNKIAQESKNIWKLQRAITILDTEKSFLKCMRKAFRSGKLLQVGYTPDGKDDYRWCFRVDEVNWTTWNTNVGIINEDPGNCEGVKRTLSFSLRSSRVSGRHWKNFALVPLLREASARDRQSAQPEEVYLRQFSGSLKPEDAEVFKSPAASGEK

| Structure (SMILES) | activity change, positive = enhancement |
| --- | --- |
| Cc1cc(O)c2c(c1)C(=O)c1cc(O)cc(O)c1C2=O | 1.05% |
| NC(=NCc1ccccc1)NC(=O)c1nc(Cl)c(N)nc1N | 11.4% |
| O=C1c2c(O)cc(O)cc2OC(c2ccc(O)c(O)c2)C1O (stereo not given) | 10.7% |
| O=C1NC(=O)C(c2ccccc2[N+](=O)[O-])=C1Nc1ccc(O)c(Cl)c1 | -11% |
| C[C@H](Cc1ccc(O)c(O)c1)[C@@H](C)Cc1ccc(O)c(O)c1 | 7.01% |
| Cc1c(OCC(F)(F)F)ccnc1CS(=O)c1nc2ccccc2[nH]1 (stereo not given) | 8.73% |
| O=C(NCC1CCCCN1)c1cc(OCC(F)(F)F)ccc1OCC(F)(F)F (stereo not given) | 10.1% |
| O=c1c(O)c(-c2cc(O)c(O)c(O)c2)oc2cc(O)cc(O)c12 | 12.4% |
| CC1(C)C(=O)N(CCN2CCC(C(=O)c3ccc(F)cc3)CC2)c2ccccc21 | -8.77% |
| Nc1nc(OCc2ccccc2)c2[nH]cnc2n1 | -19.3% |
| O=C(CCc1ccc(O)cc1)c1c(O)cc(O)cc1O | 6.65% |
| COc1ccccc1N1CCN(CCN(C(=O)C2CCCCC2)c2ccccn2)CC1 | -23.5% |
| NCCCCNCCCN | 2.04% |
| CNC[C@H](O)c1ccc(O)c(O)c1 | -3.87% |
| C[C@@H](N)C1CCC(C(=O)Nc2ccncc2)CC1 (stereo not given in full) | 4.45% |
| NNc1nncc2ccccc12 | 0.933% |
| O=C1c2ccccc2-c2n[nH]c3cccc1c23 | 5.44% |
| Oc1ccc(-c2nc(-c3ccc(F)cc3)c(-c3ccncc3)[nH]2)cc1 | -5.8% |
| OC(CN1CCN(c2cccc(Cl)c2)CC1)C(c1ccccc1)c1ccccc1 (stereo not given) | -6.4% |
| O=c1ccc2ccc(O)c(O)c2o1 | -17.9% |
| O=C(O)c1cccnc1Nc1cccc(C(F)(F)F)c1 | -7.26% |
| Cc1nc2n(c(=O)c1CCN1CCC(c3noc4cc(F)ccc34)CC1)CCCC2 | -4.11% |
| O=Nc1c(-c2c(O)[nH]c3cc(Br)ccc23)[nH]c2ccccc12 | -33.6% |
| Cc1cccc(C#Cc2ccccc2)n1 | -17.4% |
| COc1ccc2cc([C@H](C)C(=O)O)ccc2c1 | 0.245% |
| O=c1cc(N2CCOCC2)oc2c(-c3ccccc3)cccc12 | -5.94% |
| COc1cc2nc(N3CCN(C(=O)C4CCCO4)CC3)nc(N)c2cc1OC (stereo not given) | -9.44% |
| O=C(c1ccccc1)c1ccc2n1CCC2C(=O)O (stereo not given) | -1.47% |
| CC1(C)NC(=O)N(c2ccc([N+](=O)[O-])c(C(F)(F)F)c2)C1=O | 10.2% |
| CC(=O)O[C@H]1C(=O)[C@@]2(C)C([C@H](OC(=O)c3ccccc3)[C@]3(O)C[C@H](OC(=O)[C@H](O)[C@@H](NC(=O)c4ccccc4)c4ccccc4)C(C)=C1C3(C)C)[C@]1(OC(C)=O)CO[C@@H]1C[C@@H]2O (stereo not given in full) | -10.7% |
